Drawing on the supplement of paper PMC10646978, this text covers NF-kB reporter, IRF reporter and viability score for 16 molecules.

SMILES strings stand for the structures. ± gives the standard deviation.

What all share (details): modulator concentration 10 µM
The subject of experiment [1] is RAW-Dual (murine macrophage reporter line). Nature of the experiment: NF-kB reporter (SEAP) activity fold change vs agonist alone; higher = enhanced NF-kB activity. In outline: (§1)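 RAW-Dual murine macrophage reporter cells were seeded at 50 000 per well in 384-well plates and pre-incubated 1 hour at 37 °C with compound pin-transferred to 10 μM final. After 1 hour, a PRR agonist was added and cells incubated overnight. Supernatant NF-κB (SEAP, QUANTI-Blue, 620 nm absorbance) and IRF (Lucia luciferase, QUANTI-Luc, luminescence) signals were divided by the mean agonist-only control on the same plate to give fold change. Two replicate plates were averaged, with errors by propagation.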

Experiment [2] has the same test system. Nature of the experiment: IRF reporter (Lucia luciferase) activity fold change vs agonist alone; higher = enhanced IRF activity. In outline: as §1
Experiment [3] shares this test system. Nature of the experiment: viability score (confluency relative to resting cells, overnight) (fraction); higher = more viable, active = viable (0.7 or more). In outline:
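RAW-Dual macrophages in 384-well plates were incubated overnight with compound, final concentration 10 μM. Confluency images from IncuCyte were processed in IncuCyte software into two masks covering all imaged wells. The viability score is each well's confluency relative to resting cells, and a compound met the cutoff when both masks exceeded 70% of resting cells.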

[4] abbreviates: agonist: CpG ODN 1826 0.5 ug/mL.

As for `CNCCCN1c2ccccc2CCc2ccccc21.Cl`, the NF-kB reporter in experiment [1] (setting [4]) amounted to 0.462 ± 0.11; in experiment [1] (agonist: LPS 0.1 ug/mL), 1.14 ± 0.11; in experiment [1] (agonist: MPLA […]) it was 1.54 ± 0.1. Moreover, the IRF reporter in experiment [2] (agonist: 3'3'-cGAMP 10 ug/mL) amounted to 0.45 ± 0.017; in experiment [2] (agonist: LPS 0.1 ug/mL), 1.46 ± 0.2; in experiment [2] (agonist: MPLA […]) it was 1.88 ± 0.19. In addition, the viability score in experiment [3] is 0.951 (active).

On to `O=C(Nc1ccc(NS(=O)(=O)c2ccccc2)cc1)c1ccco1`, for which the results for the NF-kB reporter in experiment [1] (setting [4]), in experiment [1] (agonist: LPS 0.1 ug/mL) and in experiment [1] (agonist: MPLA […]) were 1.12 ± 0.14, 0.922 ± 0.13 and 0.998 ± 0.035, respectively. The IRF reporter came to 0.879 ± 0.14 in experiment [2] (agonist: 3'3'-cGAMP 10 ug/mL), 0.818 ± 0.035 in experiment [2] (agonist: LPS 0.1 ug/mL) and 0.823 ± 0.095 in experiment [2] (agonist: MPLA […]). For the same molecule, in experiment [3], the viability score was 1 (active).

On to `O=C(O)c1ccccc1N(Cc1ccccc1)S(=O)(=O)c1ccccc1`, for which the results for the NF-kB reporter in experiment [1] (setting [4]), in experiment [1] (agonist: LPS 0.1 ug/mL) and in experiment [1] (agonist: MPLA […]) were 1.14 ± 0.13, 1 ± 0.15 and 1.08 ± 0.061, respectively. The IRF reporter in experiment [2] (agonist: 3'3'-cGAMP 10 ug/mL) was 0.965 ± 0.1; in experiment [2] (agonist: LPS 0.1 ug/mL) it was 1.06 ± 0.072; in experiment [2] (agonist: MPLA […]), 0.938 ± 0.14. The viability score in experiment [3] is 0.984 (active).

Take `Ic1ccc(OCCCOc2ncnc3ccccc23)cc1`: the NF-kB reporter is 0.781 ± 0.069 in experiment [1] (setting [4]), 0.931 ± 0.045 in experiment [1] (agonist: LPS 0.1 ug/mL) and 1.14 ± 0.12 in experiment [1] (agonist: MPLA […]). For the same molecule, the IRF reporter came out at 0.963 ± 0.05 in experiment [2] (agonist: 3'3'-cGAMP 10 ug/mL), 1.39 ± 0.095 in experiment [2] (agonist: LPS 0.1 ug/mL) and 1.6 ± 0.2 in experiment [2] (agonist: MPLA […]). Further, the viability score in experiment [3] is 1.02 (active).

Regarding `CC1=NN(C(=O)CCCc2ccccc2)C(O)(c2ccc(Cl)cc2)C1` (configuration not stated), the values for the NF-kB reporter in experiment [1] (setting [4]), in experiment [1] (agonist: LPS 0.1 ug/mL) and in experiment [1] (agonist: MPLA […]) were 0.923 ± 0.1, 1 ± 0.13 and 1.02 ± 0.049, respectively. The IRF reporter in experiment [2] (agonist: 3'3'-cGAMP 10 ug/mL) stood at 0.899 ± 0.2; in experiment [2] (agonist: LPS 0.1 ug/mL) it was 1.1 ± 0.065; in experiment [2] (agonist: MPLA […]) it was 1.13 ± 0.15. For the same molecule, the viability score in experiment [3] was 0.999 (active).

Regarding `COc1ccc(-c2csc(NC(=O)CCc3ccccc3)c2C(=O)O)cc1`, the NF-kB reporter is 0.697 ± 0.1 in experiment [1] (setting [4]), 0.809 ± 0.072 in experiment [1] (agonist: LPS 0.1 ug/mL) and 1.04 ± 0.15 in experiment [1] (agonist: MPLA […]). Besides, the values for the IRF reporter in experiment [2] (agonist: 3'3'-cGAMP 10 ug/mL), in experiment [2] (agonist: LPS 0.1 ug/mL) and in experiment [2] (agonist: MPLA […]) were 0.957 ± 0.046, 1.51 ± 0.12 and 1.63 ± 0.14, respectively. For the same molecule, in experiment [3], the viability score was 1.02 (active).

`CNC(CC(=O)O)C(=O)O` (configuration not stated): the NF-kB reporter worked out at 0.986 ± 0.073 in experiment [1] (setting [4]), 1.08 ± 0.073 in experiment [1] (agonist: LPS 0.1 ug/mL) and 0.978 ± 0.028 in experiment [1] (agonist: MPLA […]). Moreover, the IRF reporter worked out at 0.943 ± 0.054 in experiment [2] (agonist: 3'3'-cGAMP 10 ug/mL), 0.942 ± 0.094 in experiment [2] (agonist: LPS 0.1 ug/mL) and 0.948 ± 0.078 in experiment [2] (agonist: MPLA […]). In addition, the viability score in experiment [3] was 1 (active).

On to `Cc1cc(OCCCOc2cccc3cccnc23)ccc1Cl`, for which the NF-kB reporter in experiment [1] (setting [4]) is 0.752 ± 0.06; in experiment [1] (agonist: LPS 0.1 ug/mL), 1.02 ± 0.058; in experiment [1] (agonist: MPLA […]), 0.864 ± 0.052. For the same molecule, the values for the IRF reporter in experiment [2] (agonist: 3'3'-cGAMP 10 ug/mL), in experiment [2] (agonist: LPS 0.1 ug/mL) and in experiment [2] (agonist: MPLA […]) were 0.998 ± 0.025, 1.14 ± 0.18 and 1.03 ± 0.27, respectively. In addition, in experiment [3], the viability score is 1 (active).

In the case of `O=C(Nc1c(Cl)cncc1Cl)c1ccc(OC(F)F)c(OCC2CC2)c1`, the NF-kB reporter in experiment [1] (setting [4]) turned out to be 2.48 ± 0.36; in experiment [1] (agonist: LPS 0.1 ug/mL), 1.99 ± 0.17; in experiment [1] (agonist: MPLA […]), 1.44 ± 0.1. The values for the IRF reporter in experiment [2] (agonist: 3'3'-cGAMP 10 ug/mL), in experiment [2] (agonist: LPS 0.1 ug/mL) and in experiment [2] (agonist: MPLA […]) were 0.804 ± 0.025, 0.908 ± 0.094 and 1.24 ± 0.22, respectively. Moreover, the viability score in experiment [3] is 0.968 (active).

As for `CCN(CC)c1ccc(C=Nc2c(C)cc(C)cc2C)cc1`, the NF-kB reporter worked out at 0.97 ± 0.08 in experiment [1] (setting [4]), 1.03 ± 0.086 in experiment [1] (agonist: LPS 0.1 ug/mL) and 0.959 ± 0.054 in experiment [1] (agonist: MPLA […]). Further, the IRF reporter in experiment [2] (agonist: 3'3'-cGAMP 10 ug/mL) turned out to be 0.894 ± 0.046; in experiment [2] (agonist: LPS 0.1 ug/mL) it was 0.968 ± 0.063; in experiment [2] (agonist: MPLA […]), 0.94 ± 0.065. Moreover, the viability score in experiment [3] was 1 (active).

For `Oc1ccc(CN2CCOCC2)cc1`, the NF-kB reporter worked out at 1.05 ± 0.17 in experiment [1] (setting [4]), 1.08 ± 0.094 in experiment [1] (agonist: LPS 0.1 ug/mL) and 0.971 ± 0.09 in experiment [1] (agonist: MPLA […]). Besides, the figures for the IRF reporter in experiment [2] (agonist: 3'3'-cGAMP 10 ug/mL), in experiment [2] (agonist: LPS 0.1 ug/mL) and in experiment [2] (agonist: MPLA […]) were 0.939 ± 0.06, 1.24 ± 0.14 and 1.25 ± 0.13, respectively. For the same molecule, in experiment [3], the viability score is 0.995 (active).

Take `COc1ccc(C2CC(=O)c3c(O)cc(O)cc3O2)cc1O` (configuration not stated): the NF-kB reporter in experiment [1] (setting [4]) is 1.43 ± 0.35; in experiment [1] (agonist: LPS 0.1 ug/mL) it was 1.14 ± 0.064; in experiment [1] (agonist: MPLA […]), 1.15 ± 0.073. The IRF reporter in experiment [2] (agonist: 3'3'-cGAMP 10 ug/mL) amounted to 0.845 ± 0.028; in experiment [2] (agonist: LPS 0.1 ug/mL), 1.14 ± 0.21; in experiment [2] (agonist: MPLA […]) it was 1.1 ± 0.1. Further, in experiment [3], the viability score is 1 (active).

Consider `O=C(c1ccc(F)cc1)C1CCN(CCn2c(=O)[nH]c3ccccc3c2=O)CC1`, for which the results for the NF-kB reporter in experiment [1] (setting [4]), in experiment [1] (agonist: LPS 0.1 ug/mL) and in experiment [1] (agonist: MPLA […]) were 0.477 ± 0.028, 0.956 ± 0.1 and 1.34 ± 0.072, respectively. For the same molecule, the results for the IRF reporter in experiment [2] (agonist: 3'3'-cGAMP 10 ug/mL), in experiment [2] (agonist: LPS 0.1 ug/mL) and in experiment [2] (agonist: MPLA […]) were 1.47 ± 0.068, 1.21 ± 0.19 and 1.45 ± 0.34, respectively. Besides, the viability score in experiment [3] was 0.314 (inactive).

On to `CC(C)(C)NC[C@H](O)COc1nsnc1N1CCOCC1.O=C(O)/C=C\C(=O)O`, for which the NF-kB reporter in experiment [1] (setting [4]) came to 1.19 ± 0.2; in experiment [1] (agonist: LPS 0.1 ug/mL), 1.13 ± 0.43; in experiment [1] (agonist: MPLA […]) it was 0.917 ± 0.056. Moreover, the IRF reporter came out at 0.906 ± 0.031 in experiment [2] (agonist: 3'3'-cGAMP 10 ug/mL), 1.3 ± 0.34 in experiment [2] (agonist: LPS 0.1 ug/mL) and 1.21 ± 0.14 in experiment [2] (agonist: MPLA […]). Moreover, the viability score in experiment [3] is 0.992 (active).

As for `CCOc1cc([C@@H](CS(C)(=O)=O)N2C(=O)c3cccc(NC(C)=O)c3C2=O)ccc1OC`, the NF-kB reporter came to 2.72 ± 0.66 in experiment [1] (setting [4]), 0.969 ± 0.058 in experiment [1] (agonist: LPS 0.1 ug/mL) and 1.69 ± 0.15 in experiment [1] (agonist: MPLA […]). Further, the IRF reporter came to 1.01 ± 0.048 in experiment [2] (agonist: 3'3'-cGAMP 10 ug/mL), 1.05 ± 0.12 in experiment [2] (agonist: LPS 0.1 ug/mL) and 1.14 ± 0.15 in experiment [2] (agonist: MPLA […]). For the same molecule, the viability score in experiment [3] was 0.977 (active).

For the molecule `Cc1ccsc1C(=CCCN1CCC[C@@H](C(=O)O)C1)c1sccc1C`, the NF-kB reporter in experiment [1] (setting [4]) was 1.06 ± 0.084; in experiment [1] (agonist: LPS 0.1 ug/mL), 1.06 ± 0.053; in experiment [1] (agonist: MPLA […]) it was 0.972 ± 0.033. In addition, the results for the IRF reporter in experiment [2] (agonist: 3'3'-cGAMP 10 ug/mL), in experiment [2] (agonist: LPS 0.1 ug/mL) and in experiment [2] (agonist: MPLA […]) were 0.857 ± 0.056, 0.961 ± 0.05 and 0.732 ± 0.082, respectively. Also, the viability score in experiment [3] was 0.997 (active).
